In all, about 59,000 sequences were measured (the read-out: median about -0.00055, lowest 2% from about -2 on). Many of the other results were omitted from the sample, so the lowest values are more common in it than they were.
Assay: Identification of proteins required for the processing of the EWS-FLI1 nascent transcript;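 further: robust z of luciferase light less the median z of siRNAs with the same seed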
Settings: TC32 Ewing sarcoma NR0B1-luc vs CMV-luc (EWS-FLI1 target promoter against control promoter), 48 h; screened at 20 nM (by protocol)
Summary of the method: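 Genome-wide siRNA screen (Ambion v4.1, three siRNAs per gene, 20 nM final, RNAiMax) in Ewing sarcoma TC32 cells carrying NR0B1-promoter or CMV-promoter luciferase; OneGlo luciferase read 48 h post-transfection. Data normalized, z-score-MAD transformed and seed-adjusted.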

Sequence	seed-corrected z-score
UAGUUAAUGGAGUAACUCC against KDM5C	-0.0641
UAAGCGAAUAGGAUGCGCU against YWHAEP5	-1.53
UGAAGGUUCAGAGUGCAAC against ISG20L2	-0.949
UGAAUGUCUUGCGAUUUGC against CADM2	0.122
UAGACAACAUCAGUGAUCC against RPS8P4	0.47
UAAGCUAUUUCCUCGGCUC against MTCH2	0.402
UUUCUGUCCAGCAUAUGUA against SSU72	-0.804
UCUGGUUCCUCGGCGAAGU against PRSS53	-2.84
UUAAGUUGAUCUGUACUGC against FAM117B	-0.0872
AAAGUAUCGGUAUUUGUCU against NDUFB9	0.025
UCUAGUACUACAUUGGCUU against FLJ32255	-1.66
UUGAACUAAACAUAUCAGC against TAB3	1.2
UCUCGAUUUAGCUUAGGCC against SKP2	-0.249
UUUGUAACAUCAAUCAGAG against EXOC4	0.287
ACGGUUUUUACAUCGAUUC against PTPRO	0.657
UGUUUCUACCCUUUGCUCC against FAM174B	-0.127
UUUGCGGUCAGGUUUCACC against MTNR1A	-0.693
UUGGAACAUAUUGGGAUCG against DDN	-0.0544
UCUUCGUUGAGUGCAUCCC against SOCS2-AS1	-0.904
UGAGGUUAGAGCACUGCAC against CCDC87	-0.47
AUAGGUUUCAGAGAGGUGU against CA1	0.901
ACUAGGAUCACGACUUUCC against SLC30A9	-0.286
UAAGGAAGUAGUCUCGUUU against TUBGCP6	0.26

Sequence	seed-corrected z-score
UAUUUGUCCAGGUAUGGUG against ERRFI1	-0.215
AAGCCUCACAGUACUGCGC against NSMCE3	-2.76
UUGCUUAUGAGCUUGAUGG against MAST1	-2.39
UUAAUGAUAAACACGUCUU against LMX1A	-0.388
AAAACACGUCGAAAUCUCC against RPL39	0.834
AAGCUUGCCAAUACCCUGG against RPLP2	-2.77
UCCUGGAGCACAUCAGUGC against ASPRV1	0.0418
UUGCAGAGCAUGUGAGUCC against KRTAP13-3	-0.281
UAAGUUUAUAGUUGGGAAC against RPS25P6	-0.0501
AUUGGAGGCACUGCACUCG against NTM	0.224
UUUGGGAUCAAAUCGGUGG against NAPSA	0.0625
UGCACAUCCUUGUCUAUGC against SGSM2	0.184
UUAUGCUAAAAUCUACUCC against TNKS2	-1.04
UGGAAUAUAAAACCCGUGC against FUNDC2P2	-0.0349
AAUGUCACAAAAGUUCCGU against PGLYRP3	-0.707
UUUUGGACCGCUGCACCUG against CBY3	0.744
AAAACAUACAUUGACUUGC against LINC01098	-0.153
UCCACGAAUAGCAAGUUGC against H2AFZ	0.129
UUCUUAUAACCAUUGACUG against SLCO1B3	0.328
UCUGUUCAAUACUUAAACC against PRUNE2	-0.544
AAAAUAGAGGUCACCAUAC against C1orf35	0.456
UAAGUUUUGAGGAUAGGUG against ZNF117	0.415
UCGAGUGUGAUGUCUCUUC against AGO3	0.413

Sequence	seed-corrected z-score
UGCUUGAACGUGUCCGUCC against LRRC4B	-0.284
UUAUGGAAUGUCGUUUUCC against FAM228A	0.0891
UUCUUGACUGCUGGUAUAG against C3orf30	-0.465
UUCAUCUCCACAAUCACCG against MAG	-0.753
AUAUCAACAAGCCCAAUUC against KCNB2	-0.883
AUCUGUAUAAUCGACAGGC against BARD1	-1.42
AUCGCUAAGACGGUGAUCC against EIF4ENIF1	-0.0436
UUCUUACCAGUGUUGAUGG against KIF11	-2.21
UUCAUACUCAGGCAUAUCC against SEC23A	-0.651
UCAGCUCCAACUGAAGGUC against ID1	0.724
UUUCACUCAACCAUCAUUG against HOPX	-0.598
ACAUGAUCAACUGGUAGUC against TTBK1	-4.16
UUACUGUCCAGAGCACUGA against SMARCD3	-0.925
AUAGGCUUUAUCAAGAUCG against MPP5	0.288
ACCCUUAUGAAUUACACCC against PSMD1	-4.24
AUUGAGGUAGGAGCCGUCG against FGFRL1	-2.32
UUGGGUACCUCAGUCCACG against SNRPD2P1	-5.01
UUGCGUUCAGGAAUAUCCG against MARK3	0.476
UGUUGUAGUAGUAACGCAG against LOC390937	-3.19
UUUGUGUCCACCGUUAUAA against EVPLL	0.153
UCUAUGGGCAGUGGCAUCU against GOLGA2P10	-1.07
AAACUUUCUCCUUAAGGCC against PRR11	-0.21
AUCAAUUUGUCCUCCAUCC against RNPS1P1	-0.331

Sequence	seed-corrected z-score
UAAGCGGUUCAUGCUGUGG against CPA5	-0.872
UGUCAAGUCGGGUUCACCC against CCDC97	-0.229
UUUGGAUGUACGUGUAUAC against DYRK4	0.282
UUUCUCAUCACUAGAAGUC against PPIH	-0.684
AAAAGCUCACGGAGAAUCC against LINC01433	1.28
UUACCAGAUAGGAUGAUCA against OR5P2	0.365
UAGUUGUCGGUAUCUGUCC against CSPP1	-2.38
UAAGGUUGGUGACUGGAGA against MUC6	-0.303
UAGGCAAAAACAGUCCACC against B3GNT8	-0.0844
UCAAGUUACAGGUUCGGGC against DRG1	1.09
GCCGCGUACUUGUUGUUGC against IGLL1	0.951
AUAUCAAUGAUUGAGAGGU against OR4F15	0.359
UAGGUUGGAGAAUUGUUCC against T	-0.372
UAGAUCACCAAGCCCUUCC against EFNB1	-0.0268
UAUGUCUUCACGCAGCCGC against PI4KAP2	-1.12
UAAGUUGUGAUGAUAGGUU against ZNF98	-0.0973
UUCGUUCCAACAUAGGCUG against AGBL1	-2.49
UACUCUUUUCCACGAAUCC against CCDC141	-0.626
UGCUUUCUCAGGGCAGCUC against ZFP42	-0.0418
UGCUGGUUCAACUCAUCGC against DLGAP3	-2.34
UUCGGAUAUAGAGGUAGGC against SNRNP200	-2.46
AUGGGAAUAGGAAAGUAUG against OR2M4	-2.09
AAAUCUUACAGACUGGUUC against BEX1	-0.486

Sequence	seed-corrected z-score
UAACAUCGCACCAGUAAUC against L3MBTL4	-0.0952
UACAUCCUCAUUAUAGGUU against ZNRF2	-0.243
UCAGGGCUCAGACAGGACU against TSC22D3	-2.02
UGUCUUCUCAUGCAGUUUC against ACSF2	-0.5
UACUUUGUUAUAGGAUCUC against CWC22	-0.653
UCUCCAUAAACAUACAGGC against LACE1	1.68
UCAGGAUAUAGUUUAGGAC against TMEM144	0.846
UCACAGAUGCCUGUAAAUG against TSACC	-0.571
UUCUGGUCGAGAGCAUCUG against MAGEB16	-2.42
UGUUCAGUUGCUAAAAUGG against KLRC1	0.773
UAGUUGCCUAAUUACACUG against MYO3A	-2.22
UGUCAAAUGAAAUUCCUUC against DHX38	-0.779
UACAUAGUAAACUCGCCCG against ITCH	0.22
AAGGUGUUUCGAGUUAUGC against POLR2J	-0.205
UUCUGGAUCCCAAAUAGUG against ARHGAP19	0.0206
UCUGUAAACAGCUUGAUGA against GLP1R	-0.289
UCAUCUUCUCCAACUUUUC against GINS2	0.362
UAUGGAGCAGGUAAUAGAG against ZNF311	0.514
UCUGUUUUCAGGUCUUCCA against PMM1	0.485
UUAUGGUCUUGAGGUAAGG against RNF6	0.418
UGAGCGAUUGUUAAAUGCC against ZNF781	-0.576
UAUAACUUGUCGGAAACGC against NPIPB3	0.406
UACUCUAUCCGCUGUGCCC against RCC2	-0.853

Sequence	seed-corrected z-score
UAGCUUCUCACAGACUUUC against KCTD8	-2.45
UACAGGGCAAUGAACAGGG against FGR	0.274
UUCGGUAUCGUCUGUAUCC against USP8	-1.37
ACUGGAUUAACAUCAUCUG against SDHAF4	-0.445
AAAGUUACUCUUCCAAACC against POC1A	-2.67
UUCUUUUCCACCUCCAUAG against HDGF	-12.4
AUGGAGGUAAUGACGAUCA against UPK3B	-2.86
UUUGAUGAAGGGUACGUGG against KIF11	-2.31
UCUCGUUCCACCAGAUCCG against OGFR	2.21
UCAGGGUCCAUUGUCACCA against IGSF23	-0.567
UCUGUCUUCCCAUAGGAUG against LOC440040	-2.05
UCAGGUACUCUAACACCGC against HIST1H2AC	-0.00982
UUCUGGAGCAGUUCGACAG against CNPPD1	0.781
AACUUUACCAGUCACACUC against SMNDC1	-2.31
AACUGUCAAUGGUUGAAGC against FCGR2A	-0.901
UGAUCUGCUAGGCAAGAGG against FASTKD1	-0.665
AAAGGCUUAAUUUUUACCU against TOMM7	1.3
UCCCAGACUUUGACCAUGC against WDR38	-2
